Screens from PubChem BioAssay.
SIRT5 inh – SIRT5 desuccinylase inhibitors, primary screen, biochemical, fluorescence imaging, single point, set 5 | NAD-dependent protein deacylase sirtuin-5, mitochondrial (Homo sapiens), Q9NXA8 | Purified SirT5, succinyl-peptide AMC, trypsin-coupled fluorescence | inhibition, % at 15 µM | actives 1.1% (n = 330,000) | AID 652115, 2013; in the data active = inhibition above about 15%; inconclusive = no clear call, values can overlap the other calls
Target sequence (Q9NXA8 whole entry, looked up): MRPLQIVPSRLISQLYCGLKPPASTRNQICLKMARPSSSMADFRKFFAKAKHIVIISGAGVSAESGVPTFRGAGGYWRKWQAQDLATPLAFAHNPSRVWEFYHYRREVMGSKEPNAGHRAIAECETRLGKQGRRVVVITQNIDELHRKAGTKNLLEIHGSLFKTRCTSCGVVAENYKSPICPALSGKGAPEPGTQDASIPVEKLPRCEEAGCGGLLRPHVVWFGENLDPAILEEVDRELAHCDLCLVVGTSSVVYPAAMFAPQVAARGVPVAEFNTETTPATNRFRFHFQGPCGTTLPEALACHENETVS
rRNA inh HTS – reduced GFP signal of wild-type E. coli, primary screen, bacterial rRNA inhibitor project, GFP/RFP fluorescence, OD600, single point | E. coli WT GFP vs humanized-ribosome RFP mutants, 24 h; active compounds read low; DMSO median 0, no signal -100 | AID 720706, 2013 | actives 1.6% (n = 350,000) | GFP signal change (wild-type ribosome), % (concentration not given with the values);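 active = significant combined selectivity score with lowered wild-type GFP, culture density cut under 30%, mutant RFP and density less affected; inactive = any of these conditions unmet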
PAX8 reporter – inhibitors of PAX8-driven TPO luciferase reporter, primary screen, RMG-I cells, single concentration; SteadyGlo, 24 h; actives 1.2% (n = 360,000); inhibition, % at 12.6 µM;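 active = mean replicate inhibition at least 60% with every replicate also reaching 60%; inconclusive = only one of the two criteria is met; inactive = mean below 60% and not all replicates reaching 60%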;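 note: luciferase light reporting Pax8 driven TPO promoter activity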
EWS-Fli block – EWS/Fli-driven NR0B1 reporter inhibitors, primary screen, A673 cells, NR0B1 luciferase, luminescence, MLPCN library; actives 0.67% (n = 350,000); viability-normalised; inhibition, % at 12.6 µM;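 active = mean inhibition of at least 50% after viability correction, with every replicate also passing that limit; inconclusive = mean reaches 50% but only one of two replicates passes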;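 note: firefly luciferase signal divided by Alamar Blue viability fluorescence both relative to DMSO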
PGC1a acetyl inh – inhibitors of PGC1a acetylation signal, primary screen, cell-based, U2OS, AlphaScreen, inhibitor mode; AlphaScreen anti-acetyl-lysine; with virally co-expressed GCN5 acetyltransferase; inhibition, % at 15.6 µM; actives 0.17% (n = 350,000); AID 651687, 2012;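 active = every replicate shows inhibition of at least 40%; inconclusive = mean inhibition at least 40% but some replicate below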
LGR2 inh – inhibitors of bursicon-induced LGR2 CRE-luciferase signal, primary screen, cell-based, HEK293, CRE-luciferase reporter, bursicon stimulation; bursicon-stimulated, 4 h; inhibition, % at 9.99 µM; actives 0.35% (n = 380,000); AID 720647, 2013;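 active = drop in luminescence signal, shown as inhibition above about 50% in the replicate tests, limit read from the data, passing the limit was not always enough; inconclusive = probably only some replicates passing the limit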;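 note: agonist challenge used bursicon conditioned medium at about half maximal strength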
DNA binding – DNA binders by acridine orange displacement, dose response, counter-screen for EWS/Fli inhibitor project, biochemical, fluorescence polarization, cherry-pick; shares compounds with EWS-Fli block; salmon sperm DNA acridine orange fluorescence polarization; AC35, µM (top dose mostly 68 µM); actives 2% (n = 640);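 active = fitted curve reaches a 35% signal fall AC35 below twice the sample's top valid tested dose, actives reach about 48 µM in these data; inactive = the rest, including activity in the rising direction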;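 note: lower polarization ratio signals compound binding to DNA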
Each line names hits and unclear results; the compound was inactive in the other large screens (follow-up assays come after a bar, where shown). Sampled rows, rich in hits. Any-hit rate of the full collection: about 3.4%.

Cc1c(Cc2ccc3c(c2)OCO3)sc(NC(=O)C(C)(C)C)c1C#N	EWS-Fli block 54.6 | DNA binding inactive
COc1ccc(/C=C2\Oc3ccccc3C2=O)cc1	EWS-Fli block 62, LGR2 inh 56 | DNA binding inactive
N#Cc1cc(O)c(-n2nnc3ccccc32)cc1C#N	none
COC(=O)C[C@@H]1CC[C@@H]2[C@@H](COc3ccc(NC(=O)Nc4cc(C)cc(C)c4)cc3C(=O)N2C)O1	none (no result: PGC1a acetyl inh)
Nc1ccc(-c2cc3ccccc3oc2=O)cc1	EWS-Fli block 79 | DNA binding inactive
O=C(c1ccccc1F)N1CC(=O)N2[C@H](C1)[C@H](c1ccc(C#Cc3ccc(F)cc3)cc1)[C@@H]2CO	none
O=C(N/N=C/c1cccs1)c1n[nH]c2c1CCCC2	PAX8 reporter 64.6, EWS-Fli block 51.9, LGR2 inh 76.1 (no result: SIRT5 inh) | DNA binding inactive
C[C@H](CO)N1C[C@H](C)[C@@H](CN(C)Cc2ccc(C(F)(F)F)cc2)OCCCC[C@H](C)Oc2ccc(NS(=O)(=O)c3ccc(F)cc3)cc2C1=O	SIRT5 inh 20, PAX8 reporter 94, EWS-Fli block 56 | DNA binding inactive
C[C@@H]1CN([C@@H](C)CO)C(=O)c2cc(C#CC3CCCCC3)cnc2O[C@@H]1CN(C)C(=O)Cc1ccccn1	none
O=C(CN1C(=O)c2ccccc2S1(=O)=O)Nc1ncccn1	none
COc1ccc(-c2[nH]ncc2CN2CCCC(C(=O)c3ccc(OC)cc3OC)C2)cc1 (centres undefined)	none (no result: PGC1a acetyl inh)
c1ccc(-c2ccc([C@H]3[C@H]4CNC[C@@H]3N4Cc3cc(-c4ccccc4)on3)cc2)cc1	EWS-Fli block 58 (no result: SIRT5 inh) | DNA binding inactive
COC(=O)COc1ccc(-c2nccc(-c3ccccn3)n2)cc1	EWS-Fli block 54 (no result: PGC1a acetyl inh) | DNA binding inactive
CCCCOP(=O)(c1ccc(N(C)C)cc1)C(O)c1cc(OC)c(OC)c(OC)c1 (centres undefined)	none (no result: SIRT5 inh)
O=C(O)c1ccc(N/N=C/c2ccc3c(c2)OCO3)cc1	PAX8 reporter 88.1, EWS-Fli block 85.3, LGR2 inh 101.5 | DNA binding inactive
COc1ccc(CN(C)C[C@H]2Oc3ccc(NC(=O)CCCCCC(=O)Nc4ccccc4N)cc3CC(=O)N([C@H](C)CO)C[C@H]2C)cc1	EWS-Fli block 55.9 (no result: SIRT5 inh, PAX8 reporter) | DNA binding inactive
CC(C)NC(=O)N(C)C[C@@H]1Oc2ccc(NC(=O)Cn3cnnn3)cc2CC(=O)N([C@@H](C)CO)C[C@H]1C	none
C[C@H](CO)N1C[C@H](C)[C@H](CN(C)Cc2ccc(C(=O)Nc3ccccc3N)cc2)Oc2ccc(NC(=O)C3CC3)cc2CC1=O	EWS-Fli block 64.3 | DNA binding inactive
N#CC(C#N)=C1C=CC=CN1/C(=C\c1ccco1)C(=O)c1ccc(Cl)cc1	EWS-Fli block 86, LGR2 inh 105 (no result: PAX8 reporter, PGC1a acetyl inh) | DNA binding inactive
COc1cc(-c2noc(C)c2C#Cc2nccn2C)cc(OC)c1OC	EWS-Fli block 52 | DNA binding inactive
N/C(Cc1nc(-c2ccc(F)cc2)cs1)=N\O	EWS-Fli block 77 | DNA binding inactive
COc1ccc(/C=C2\SC(=S)N(CCCC(=O)Nc3ccc(O)cc3)C2=O)cc1	EWS-Fli block 61 | DNA binding inactive
C[C@H]1CCCCO[C@H](CN(C)Cc2ccc(Cl)c(Cl)c2)[C@@H](C)CN([C@@H](C)CO)C(=O)c2cc(NC(=O)Cc3ccccc3)ccc2O1	PAX8 reporter inconclusive (no result: PGC1a acetyl inh)
C[C@@H]1CCCCO[C@H](CN(C)S(=O)(=O)c2ccc(Cl)cc2)[C@H](C)CN([C@@H](C)CO)C(=O)c2cc(NC(=O)c3ccncc3)ccc2O1	none
N#C[C@H]1[C@H](c2ccc(-c3ccccc3F)cc2)[C@@H](CO)N1C(=O)Cc1ccccc1	PAX8 reporter inconclusive, EWS-Fli block 62 | DNA binding inactive
O=C(N[C@H]1CC[C@H](CCNC(=O)C2CCCC2)O[C@H]1CO)c1ccccn1	none
CCOc1ccc(/C=C2\SC(=S)N(CCC(=O)N(CCO)c3ccccc3)C2=O)cc1	none
O=C(C[C@H]1CC[C@H](NC(=O)c2ccncc2)[C@H](CO)O1)NCc1ccncn1	none (no result: EWS-Fli block)
COc1ccc(CNc2ncc(-c3ccc(F)cc3)n2C)c2ccccc12	EWS-Fli block 82 | DNA binding inactive
C[C@@H]1CN([C@H](C)CO)C(=O)c2cc(NC(=O)CCC(F)(F)F)ccc2O[C@@H](C)CCCCO[C@@H]1CN(C)Cc1ccccc1	none
O=C(O)c1ccc(N/N=C/c2c(F)cccc2Cl)cc1	PAX8 reporter 81.9, EWS-Fli block 74.6, LGR2 inh 76.3 (no result: PGC1a acetyl inh) | DNA binding inactive
CC(C)NC(=O)N(C)C[C@@H]1Oc2ccc(NS(=O)(=O)c3cccs3)cc2C(=O)N([C@@H](C)CO)C[C@H]1C	none (no result: SIRT5 inh, PAX8 reporter, PGC1a acetyl inh)
CCCN(C)C[C@H]1OCCCC[C@H](C)Oc2ccc(NC(=O)Cc3ccccc3)cc2C(=O)N([C@@H](C)CO)C[C@H]1C	none
Nc1nc(=S)c2[nH]cnc2[nH]1	PAX8 reporter 94, EWS-Fli block 61 | DNA binding inactive
COC(=O)C[C@@H]1CC[C@@H]2[C@H](COc3ccc(NC(=O)c4ccccc4)cc3C(=O)N2C)O1	EWS-Fli block 58 | DNA binding inactive
CO[C@H]1CN(C)C(=O)c2ccc(NC(=O)C3CC3)cc2OC[C@H](C)N(Cc2ccccc2)C[C@@H]1C	none (no result: PAX8 reporter)
C[C@@H]1CN([C@@H](C)CO)C(=O)Cc2cc(N(C)C)ccc2O[C@H]1CN(C)Cc1ccc(C(=O)Nc2ccccc2N)cc1	PAX8 reporter 77.4, EWS-Fli block 59.6 | DNA binding inactive
COc1cccc(CN2CCC2(C)C(=O)Nc2cccc3cccnc23)c1F (centres undefined)	EWS-Fli block 59 | DNA binding inactive
CCCN(C)C[C@H]1Oc2ncc(-c3ccccc3)cc2C(=O)N([C@@H](C)CO)C[C@H]1C	EWS-Fli block 56.0 (no result: rRNA inh HTS, LGR2 inh) | DNA binding inactive
C[C@@H]1CN([C@H](C)CO)C(=O)c2cc(C3=CCCC3)cnc2O[C@H]1CN(C)C(=O)C1CC1	none (no result: SIRT5 inh, PAX8 reporter)
CN(C[C@H]1N[C@@H](CO)[C@@H]1c1ccc(C2=CCCC2)cc1)C(=O)c1cccc(F)c1	PAX8 reporter 110.9, EWS-Fli block 77.4, PGC1a acetyl inh 76.2 | DNA binding inactive
